According to PubChem BioAssay (Tox21):
Records with an inconclusive call do not appear. Where a call stands in place of a potency, no number is given. The source made the active and inactive calls. Calls come from the whole dose curve; as a rule, active = well fitted cell-killing curve with a large enough effect in the repeat runs; inconclusive = weak or mixed curves, or effect the other way; inactive = flat fitted curve, though single readings scatter.

Assay: cAMP Responsive Elements (CRE) small molecule antagonists, cell-based qHTS assay: qHTS cell viability counter screen (AID 2060913); note: nearly all actives have a fitted effect of over 40% in size
Settings: CRE-bla HEK293T viability, CellTiter-Glo luminescence, 5 h; series mostly up to 92.4 µM
Outline: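 CRE-bla HEK293T cells (2,000/well, 18 h) given compound plus NKH477 0.25 uM final for 3 h at 37C; viability counter-screen by CellTiter-Glo luminescence in same wells after 30 min.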
Potency is the fitted concentration of half-maximal effect.

Compound | Potency
CCOc1cc(C=O)ccc1O | inactive
CCCCCCOC(=O)c1ccccc1C(=O)OCCCCCC | inactive
c1ccc(NNc2ccccc2)cc1 | inactive
COc1ccc(C=O)cc1 | inactive
O=C(O)c1cc(Oc2ccc(C(F)(F)F)cc2Cl)ccc1[N+](=O)[O-] | inactive
CC(C)=CC1C(C(=O)OCc2cccc(Oc3ccccc3)c2)C1(C)C (stereo not given) | inactive
c1ccc2c(c1)sc1ccccc12 | inactive
c1cc(OCC2CO2)ccc1Cc1ccc(OCC2CO2)cc1 (stereo not given) | inactive
CS(=O)(=O)c1cc(C(F)(F)F)ccc1C(=O)c1cnoc1C1CC1 | inactive
O=C(O)COc1ccc(Cl)cc1 | inactive
O=Cc1cccc(Oc2ccccc2)c1 | inactive
CN1C[C@@H](NS(=O)(=O)N(C)C)C[C@@H]2c3cccc4c3c(cn4C)C[C@H]21 | inactive
CC(C)(c1ccccc1)c1ccc(O)cc1 | inactive
COCC(=O)N(c1c(C)cccc1C)N1CCOC1=O | inactive
O=C(NC(=O)c1c(F)cccc1F)Nc1cc(Cl)c(OC(F)(F)C(F)F)c(Cl)c1 | inactive
ClC(Cl)(Cl)C(Cl)(Cl)Cl | inactive
O=P(O)(Oc1ccccc1)Oc1ccccc1 | inactive
N#Cc1c2ccccc2cc2ccccc12 | inactive
O=Cc1ccc(Cl)cc1Cl | inactive
CC(C)NC(=O)N1CC(=O)N(c2cc(Cl)cc(Cl)c2)C1=O | inactive

Compound | Potency
Cc1cc(C)cc(C)c1 | inactive
C#CC(C)(C)NC(=O)c1cc(Cl)cc(Cl)c1 | inactive
CCCN(CCC)c1c([N+](=O)[O-])cc(C(F)(F)F)cc1[N+](=O)[O-] | inactive
CC(O)C(=O)[O][Hg][c]1ccccc1 (stereo not given) | 12.2 µM (active)
COC(=O)c1ccccc1C(=O)OC | inactive
O=C(Cl)CCl | inactive
Sc1ccccc1 | inactive
ClC(Cl)c1ccccc1 | inactive
CCC(C)(c1ccc(O)cc1)c1ccc(O)cc1 | inactive
CCCN1CCC[C@@H]2Cc3nc(N)ncc3C[C@H]21 | inactive
CC(=O)[O-].CC(=O)[O-].CC(=O)[O-].[Cr+3] | inactive
O=C(CCl)c1ccc(Cl)cc1Cl | inactive
Clc1ccc(CO/N=C(\Cn2ccnc2)c2ccc(Cl)cc2Cl)c(Cl)c1 | inactive
COP(=S)(OC)Oc1c(Cl)cc(C)cc1Cl | inactive
CC[N+]1(CCOC(=O)C(O)(c2ccccc2)c2ccccc2)CCCCC1 | inactive
CN(C)NC(=O)CCC(=O)O | inactive
C[C@H]1[C@H](c2ccc(Cl)cc2)SC(=O)N1C(=O)NC1CCCCC1 | inactive
CC(C)(C)OC(=O)c1ncn2c1[C@@H]1CCCN1C(=O)c1c(Br)cccc1-2 | inactive
ClC(Cl)C(Cl)Cl | inactive
NCCCNCCCN | inactive

Assay: cAMP Responsive Elements (CRE) small molecule agonists, cell-based qHTS assay: qHTS cell viability counter screen (AID 2060914);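 note: viability read after 3 h of compound exposure; nearly all actives have a fitted effect of over 50% in size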
Settings: CRE-bla HEK293T viability, CellTiter-Glo luminescence, 5 h; series mostly up to 92.4 µM
Outline: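 Cytotoxicity counter screen multiplexed with the CRE-bla reporter assay in HEK 293T cells: 3 h compound exposure at 37 °C, followed by CellTiter-Glo luminescence measured in the same wells.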

Compound | Potency
CCOc1cc(C=O)ccc1O | inactive
CCCCCCOC(=O)c1ccccc1C(=O)OCCCCCC | inactive
c1ccc(NNc2ccccc2)cc1 | inactive
COc1ccc(C=O)cc1 | inactive
O=C(O)c1cc(Oc2ccc(C(F)(F)F)cc2Cl)ccc1[N+](=O)[O-] | inactive
CC(C)=CC1C(C(=O)OCc2cccc(Oc3ccccc3)c2)C1(C)C (stereo not given) | inactive
c1ccc2c(c1)sc1ccccc12 | inactive
c1cc(OCC2CO2)ccc1Cc1ccc(OCC2CO2)cc1 (stereo not given) | inactive
CS(=O)(=O)c1cc(C(F)(F)F)ccc1C(=O)c1cnoc1C1CC1 | inactive
O=C(O)COc1ccc(Cl)cc1 | inactive
O=Cc1cccc(Oc2ccccc2)c1 | inactive
CN1C[C@@H](NS(=O)(=O)N(C)C)C[C@@H]2c3cccc4c3c(cn4C)C[C@H]21 | inactive
CC(C)(c1ccccc1)c1ccc(O)cc1 | inactive
COCC(=O)N(c1c(C)cccc1C)N1CCOC1=O | inactive
O=C(NC(=O)c1c(F)cccc1F)Nc1cc(Cl)c(OC(F)(F)C(F)F)c(Cl)c1 | inactive
ClC(Cl)(Cl)C(Cl)(Cl)Cl | inactive
O=P(O)(Oc1ccccc1)Oc1ccccc1 | inactive
N#Cc1c2ccccc2cc2ccccc12 | inactive
O=Cc1ccc(Cl)cc1Cl | inactive
CC(C)NC(=O)N1CC(=O)N(c2cc(Cl)cc(Cl)c2)C1=O | inactive

Compound | Potency
Cc1cc(C)cc(C)c1 | inactive
C#CC(C)(C)NC(=O)c1cc(Cl)cc(Cl)c1 | inactive
CCCN(CCC)c1c([N+](=O)[O-])cc(C(F)(F)F)cc1[N+](=O)[O-] | inactive
CC(O)C(=O)[O][Hg][c]1ccccc1 (stereo not given) | 12.2 µM (active)
COC(=O)c1ccccc1C(=O)OC | inactive
O=C(Cl)CCl | inactive
Sc1ccccc1 | inactive
ClC(Cl)c1ccccc1 | inactive
CCC(C)(c1ccc(O)cc1)c1ccc(O)cc1 | inactive
CCCN1CCC[C@@H]2Cc3nc(N)ncc3C[C@H]21 | inactive
CC(=O)[O-].CC(=O)[O-].CC(=O)[O-].[Cr+3] | inactive
O=C(CCl)c1ccc(Cl)cc1Cl | inactive
Clc1ccc(CO/N=C(\Cn2ccnc2)c2ccc(Cl)cc2Cl)c(Cl)c1 | inactive
COP(=S)(OC)Oc1c(Cl)cc(C)cc1Cl | inactive
CC[N+]1(CCOC(=O)C(O)(c2ccccc2)c2ccccc2)CCCCC1 | inactive
CN(C)NC(=O)CCC(=O)O | inactive
C[C@H]1[C@H](c2ccc(Cl)cc2)SC(=O)N1C(=O)NC1CCCCC1 | inactive
CC(C)(C)OC(=O)c1ncn2c1[C@@H]1CCCN1C(=O)c1c(Br)cccc1-2 | inactive
ClC(Cl)C(Cl)Cl | inactive
NCCCNCCCN | inactive
